Source: PubChem BioAssay (National Center for Advancing Translational Sciences (NCATS))
HEK cytotox – HEK 293 cell cytotoxicity; Potency, µM (highest dose often 115 µM), usual class: inhibitors; AID 1345083; HEK 293 viability, ATP luminescence (CellTiter-Glo), 48-72 h; 94,000 tested, 6.6% active; further: nearly all actives have a fitted effect of over 60% in size
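Luminescence from cellular ATP, measured with CellTiter-Glo, indicates HEK 293 viability. Cells plated at 250 cells/well are treated with compound for 48 or 72 hr at 37 degree Celsius before reagent addition.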
NPR1 antag – blocks ANP-stimulated signaling of human Npr1 receptor; HEK293 hNpr1 GloSensor cGMP, ANP-stimulated luminescence; 76,000 tested, 1.6% active; P16066; AID 1347048; Potency, µM (doses to about 46.3 µM), usual class: inhibitors; calls by dose curve; further: nearly all actives have a fitted effect of over 60% in size
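Compound pre-incubated 30 min at room temperature on GloSensor-loaded HEK293 cells stably carrying hNpr1 and the pGS-40F cGMP biosensor. Stimulation uses hNppA at 0.1 nM final; luminescence is taken at baseline and 20 min post-agonist.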
3T3 cytotox – NIH 3T3 cell cytotoxicity. 94,000 tested, 4.3% active. NIH 3T3 viability, CellTiter-Glo ATP luminescence, 48-72 h. AID 1345082. Potency, µM (highest dose often 96.7 µM), hits mostly inhibitors; further: nearly all actives have a fitted effect of over 55% in size
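Cytotoxicity is measured as loss of cellular ATP: NIH 3T3 cells (400/well) are exposed to compound for 48 or 72 hr at 37 °C, then CellTiter-Glo luminescence is imaged after 10 min at room temperature.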
Luciferase inh – Photinus pyralis luciferase inhibition; P08659; purified P. pyralis luciferase, luminescence, biochemical; Potency, µM (titrated, usually from 115 µM), usual class: inhibitors; 76,000 tested, 2.5% active; further: nearly all actives have a fitted effect of over 65% in size
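Purified 10nM P. pyralis luciferase with 10uM D-luciferin and 10uM ATP in 50mM Tris acetate pH 7.5, 10mM Mg acetate, 0.01% Tween-20, 0.05% BSA. qHTS titration; luminescence read by CCD imager.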
Npr1 antag conf – hNpr1 antagonism, confirmation assay; AID 1347044; Potency, µM (highest dose often 57.6 µM), usual class: inhibitors; HEK293 hNpr1 cGMP GloSensor luminescence, ANP-stimulated; shares compounds with NPR1 antag; 1,400 tested, 76% active; calls by dose curve; further: nearly all actives have a fitted effect of over 70% in size
NPR2 antag – antagonizes human Npr2, subtype selectivity check | shares compounds with NPR1 antag | HEK293 hNpr2 GloSensor cGMP luminescence, CNP-stimulated | Potency, µM (titrated, usually from 57.6 µM), actives largely listed as inhibitors | AID 1347046 | 1,400 tested, 67% active; calls by dose curve; further: nearly all actives have a fitted effect of over 70% in size
Target sequence (P20594 whole entry, looked up): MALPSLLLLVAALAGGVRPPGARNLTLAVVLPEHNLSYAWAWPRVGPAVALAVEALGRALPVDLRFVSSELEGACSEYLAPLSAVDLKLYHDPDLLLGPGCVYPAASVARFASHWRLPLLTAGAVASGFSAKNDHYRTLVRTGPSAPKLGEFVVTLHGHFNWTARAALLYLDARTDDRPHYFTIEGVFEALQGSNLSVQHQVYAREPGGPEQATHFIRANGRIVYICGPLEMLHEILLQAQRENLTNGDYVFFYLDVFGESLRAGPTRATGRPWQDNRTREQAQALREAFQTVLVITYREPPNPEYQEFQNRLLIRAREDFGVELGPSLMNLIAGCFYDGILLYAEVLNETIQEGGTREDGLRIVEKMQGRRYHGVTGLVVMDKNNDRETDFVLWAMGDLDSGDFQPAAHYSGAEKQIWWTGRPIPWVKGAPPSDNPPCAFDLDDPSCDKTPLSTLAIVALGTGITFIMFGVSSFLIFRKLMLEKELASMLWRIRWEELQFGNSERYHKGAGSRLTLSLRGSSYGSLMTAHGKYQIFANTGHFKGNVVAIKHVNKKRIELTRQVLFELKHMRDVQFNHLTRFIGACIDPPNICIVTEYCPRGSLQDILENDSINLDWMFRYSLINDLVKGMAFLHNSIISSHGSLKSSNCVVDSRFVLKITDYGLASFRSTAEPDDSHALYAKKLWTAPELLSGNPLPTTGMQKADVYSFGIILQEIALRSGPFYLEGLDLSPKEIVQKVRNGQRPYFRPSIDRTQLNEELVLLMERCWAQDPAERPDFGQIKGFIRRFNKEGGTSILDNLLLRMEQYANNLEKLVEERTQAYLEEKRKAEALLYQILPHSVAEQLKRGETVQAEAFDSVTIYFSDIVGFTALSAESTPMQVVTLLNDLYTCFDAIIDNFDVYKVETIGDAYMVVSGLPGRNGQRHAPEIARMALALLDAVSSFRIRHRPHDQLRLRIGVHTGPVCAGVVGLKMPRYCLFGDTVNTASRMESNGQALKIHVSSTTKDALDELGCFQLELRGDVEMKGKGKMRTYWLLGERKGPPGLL
FLuc counter – counter-screen for Npr1 antagonists: firefly luciferase inhibitors. shares compounds with NPR1 antag. purified FLuc enzyme, luminescence, Km substrate. Potency, µM (highest dose often 57.6 µM), most hits filed as inhibitors. 1,400 tested, 0.7% active
GloSensor cGMP – control cell line activity, Npr1 antagonist counter-screen. shares compounds with NPR1 antag. 1,400 tested, 69% active. HEK293 GloSensor cGMP, SNP-stimulated, luminescence. Potency, µM (top dose mostly 57.6 µM), usual class: inhibitors; calls by dose curve; further: nearly all actives have a fitted effect of over 70% in size
Of the large screens only hits and unclear results are named; the others gave an inactive call (follow-up assays come after a bar, where shown). Most compounds without a hit are left out; they make up all but 11% or so of the library. Unless noted, the call rests on the fitted dose curve; in most records, active means well fitted curve in the direction sought with a large enough effect; inconclusive means small, poorly fitted or top-dose-only effect, or another doubt; inactive means no such curve, though single readings can be large; an effect the other way counts as inactive or inconclusive.

COC(=O)c1ccc2nc(CO[C@H]3CN(Cc4ccc(Cl)cc4)C[C@H]3F)[nH]c2c1	HEK cytotox inconclusive, NPR1 antag 32µM, 3T3 cytotox 89µM | Npr1 antag conf 40µM | NPR2 antag 35µM | FLuc counter inactive | GloSensor cGMP 35µM
CC(C)(C)c1noc(-c2nnn3c2COC(c2ccc(F)cc2)C3)n1 (stereo not given)	HEK cytotox inconclusive, NPR1 antag inconclusive | Npr1 antag conf inconclusive | NPR2 antag inconclusive | FLuc counter inactive | GloSensor cGMP inactive
O=C(c1ccn(C(F)F)n1)N1CCCC(c2ccccc2)(c2ccccc2)C1	HEK cytotox inconclusive, 3T3 cytotox inconclusive
Cc1nn2c(c1-c1ccccc1[S+](C)(=O)[O-])N(CCC(C)C)CCC2	HEK cytotox inconclusive, NPR1 antag 11µM, 3T3 cytotox inconclusive | Npr1 antag conf 3.1µM | NPR2 antag 8.9µM | FLuc counter inactive | GloSensor cGMP 3.1µM
CC(C)CCN1CCC(N2CCN(C(=O)c3cccc(Br)c3)CC2)C1=O (stereo not given)	none
O=C(CC1CCCCC1)N1CCC(c2noc(COc3ccc(F)cc3)n2)CC1	HEK cytotox inconclusive, NPR1 antag 7.1µM, 3T3 cytotox inconclusive | Npr1 antag conf 12µM | NPR2 antag 14µM | FLuc counter inactive | GloSensor cGMP 14µM
CC(=O)c1c(C)nn(CC(=O)N2CCn3nc(Cc4ccccc4)cc3C2)c1C	HEK cytotox inconclusive, NPR1 antag 11µM | Npr1 antag conf 22µM | NPR2 antag 19µM | FLuc counter inactive | GloSensor cGMP 14µM
CCCNC(=O)C1CCc2sc(C(=O)N(C)C)cc2C1 (stereo not given)	none
O=C(CC1CCCCC1)N1CCC(Cc2nc(-c3ccccc3)no2)CC1	HEK cytotox inconclusive, NPR1 antag 10µM, 3T3 cytotox inconclusive | Npr1 antag conf 14µM | NPR2 antag 15µM | FLuc counter inactive | GloSensor cGMP 9.7µM
O=C(CC1CCCCN(Cc2ccccc2)C1=O)N1CCN(c2ccc(F)cc2)CC1 (stereo not given)	HEK cytotox inconclusive, NPR1 antag 11µM | Npr1 antag conf 24µM | NPR2 antag 22µM | FLuc counter inactive | GloSensor cGMP 22µM
Cc1nc2ccccc2nc1CN1CCC2(CCC(=O)N(CCO)C2)CC1	HEK cytotox inconclusive, 3T3 cytotox inconclusive
O=C(COc1ccc(F)cc1)N1CCC(n2cc(-c3nc(C4CC4)no3)nn2)C1 (stereo not given)	3T3 cytotox inconclusive
COc1ccccc1CC(=O)N1CCN(C(=O)c2nnn3c2COC(c2ccc(Cl)cc2)C3)CC1 (stereo not given)	HEK cytotox inconclusive, NPR1 antag 10µM, 3T3 cytotox inconclusive | Npr1 antag conf 12.2µM | NPR2 antag 15.3µM | FLuc counter inactive | GloSensor cGMP 10.9µM
Cc1ccc(C(=O)N2CCC3(CC2)CC(=O)Nc2ccccc2O3)cc1	HEK cytotox inconclusive (no result: NPR1 antag, Luciferase inh) | Npr1 antag conf 24µM | NPR2 antag 24µM | FLuc counter inactive | GloSensor cGMP 15µM
CNC(=O)c1cccc(-c2ccc(OC)nn2)c1	none (no result: NPR1 antag, Luciferase inh)
COc1cccc(C(=O)N2CCC3(CC2)NC(=O)N(c2cccc(F)c2)N3)c1OC	HEK cytotox inconclusive
Cc1nc(CN2C(=O)OC3(CCN(Cc4c[nH]c5ccccc45)CC3)C2(C)c2ccccc2)cs1 (stereo not given)	HEK cytotox inconclusive, 3T3 cytotox 20µM | Npr1 antag conf inconclusive | NPR2 antag inconclusive | FLuc counter inactive | GloSensor cGMP inactive
O=C1NCCCCCN(C(=O)CC2CCCCC2)[C@@H]2C[C@@H](C(=O)N3CCc4ccccc4C3)C[C@H]12	HEK cytotox inconclusive, 3T3 cytotox inconclusive
Cc1ccc([S+](=O)([O-])N2CC(N3C(=O)c4c(c(C)nn4-c4ccccc4)C3C3CC3)C2)cc1 (stereo not given)	none (no result: NPR1 antag, Luciferase inh)
O=C(c1ccccc1Cl)N1CCN(c2cc(-c3ccc(Cl)cc3)[nH]n2)CC1	HEK cytotox inconclusive, NPR1 antag 7.9µM, 3T3 cytotox inconclusive | Npr1 antag conf 14µM | NPR2 antag 14µM | FLuc counter inactive | GloSensor cGMP 11µM
CNC(=O)c1cc(C)nc2onc(C3CCN(C(=O)OC)C3)c12 (stereo not given)	none (no result: NPR1 antag, Luciferase inh)
COc1ccc(-c2nnc3ccc(N(C)Cc4ccccc4)nn23)nc1	HEK cytotox inconclusive, 3T3 cytotox inconclusive
CN(C)c1ccc(CN2CCC3(CN[S+](=O)([O-])c4ccccc4N3)C2)cc1 (stereo not given)	3T3 cytotox inconclusive
COc1cccc(NC(=O)[C@@H]2OCC(=O)N(C3CC3)[C@H]2c2ccccc2)c1	none (no result: NPR1 antag, Luciferase inh)
COc1ccc(-c2noc(CC3CCN(C(=O)c4cc(F)cc(F)c4)CC3)n2)cc1	HEK cytotox inconclusive, NPR1 antag 6.3µM, 3T3 cytotox inconclusive | Npr1 antag conf 5.4µM | NPR2 antag 6.1µM | FLuc counter inactive | GloSensor cGMP 5.4µM
CC(=O)Nc1cc(-c2ccncc2)nn1-c1ccccc1	3T3 cytotox inconclusive (no result: NPR1 antag, Luciferase inh)
O=[S+]([O-])(NC1CCCN(Cc2ccc(-c3cncnc3)cc2)C1)c1ccccc1 (stereo not given)	HEK cytotox inconclusive (no result: NPR1 antag, Luciferase inh)
CNC(=O)c1cccc(-c2cnc3[nH]cc(CC(=O)N(C)C)c3c2)c1	HEK cytotox inconclusive, 3T3 cytotox inconclusive, Luciferase inh inconclusive
CC1=NS(=O)(=O)N(C)C=C1C(=O)OCc1noc(-c2ccccc2F)n1	NPR1 antag 11µM, 3T3 cytotox inconclusive | Npr1 antag conf 19µM | NPR2 antag 17µM | FLuc counter inactive | GloSensor cGMP 14µM
CC(=O)N1CCC2(CC1)CC(N(C(=O)NC(C)C)C1CC1)CCO2 (stereo not given)	none (no result: NPR1 antag, Luciferase inh)
CC1=NS(=O)(=O)N(C)C=C1C(=O)OCc1noc(-c2cccs2)n1	HEK cytotox inconclusive, NPR1 antag 10µM, 3T3 cytotox inconclusive | Npr1 antag conf 22µM | NPR2 antag 19µM | FLuc counter inactive | GloSensor cGMP 22µM
O=C(NCCc1ccccn1)C1CCN(C(=O)c2ccc(-c3cccs3)cc2)CC1	none (no result: NPR1 antag, Luciferase inh)
Cc1ccc(CN2C(=O)[C@@H]3C[C@@H](O)CN3C3(CN(Cc4cccs4)C3)C2=O)o1	none
O=C1NCCCCCCN(Cc2ccncc2)[C@@H]2CN(S(=O)(=O)c3ccc4c(c3)CCC4)CC[C@H]12	HEK cytotox inconclusive, 3T3 cytotox inconclusive
